# Shown is part of a subset that was picked to be rich in hits.
# Pf Dd2 inh: blocks in vitro growth of P. falciparum Dd2; P. falciparum Dd2 growth, SYBR Green, 72 h; Potency, µM (doses to about 28.9 µM), for inactives: at the top dose activity, negative = inhibition, actives largely listed as inhibitors; 120,000 tested, 4.3% active; AID 1347417; active = well fitted inhibition curve with a large enough effect;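 note: plate controls were DMSO vehicle for no effect and reference drug for full effect; nearly all actives have a fitted effect of over 65% in size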
#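 Readout: SYBR Green fluorescence, 485 nm excitation, 535 nm emission, after ~16 h lysis at 37C. Before that, Dd2-infected red cells (2.5% hematocrit) grew 72 h with compound, 29 uM top final concentration.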
# * = called active by the depositor; i = inactive; [ ] = remark or other dose. Potency is the fitted concentration of half-maximal effect.
SMILES,Pf Dd2 inh
CCN1C(=O)CCN(C(=O)NC2CCCCC2)CC12CCOCC2,2%
COc1ccc(C2(C(=O)NC3CCc4nnc(C)n4CC3)CC2)cc1 (centres undefined),35%
CCOc1ccc(NC(=O)c2cc3nc(-c4ccc(OC)cc4)cc(C(F)(F)F)n3n2)cc1,70%
COc1ccccc1CNC[C@H]1Cn2c(-c3cccc(Cl)c3)cnc2CO1,13µM*
COc1ccc2cc(C(=O)NC3CCN(C(=O)N4CC5CC(C4)[C@H]4CCCC(=O)N4C5)CC3)[nH]c2c1 (some centres undefined),i
O=C(C1CCC1)N1CCC(N(C(=O)C2CC2)C2CCOCC2)CC1,57%
COc1ccccc1NC(=O)c1sc2cccc(Cl)c2c1Cl,42%
Cc1ccc(NC(=O)c2cc(-c3ccc[nH]3)n[nH]2)cc1F,-5%
O=C(COc1ccccc1)N1CCC2(CC1)NC(=O)N(c1cccc(F)c1)N2,i
CN(Cc1ccccc1)C(=O)C[C@@H]1CCNC[C@@H]1Cc1cc(-c2ccc(F)cc2)on1,-17%[44.1 µM]
O=c1[nH]c(C2CCCN(CC3CCCCC3)C2)nn1-c1ccccc1 (centres undefined),i
COc1ccc(CN[C@H]2C[C@@H](Cc3cc(CCO)on3)C2(C)C)cc1,i
Cc1cnc(C(=O)N2CCCN(C(=O)C3CC3)c3ccccc32)cn1,-2%
O=C(NCc1ccccn1)C1CCN(c2nccc(-c3cccnc3)n2)CC1,-13%
COc1ccc(-c2ccc3c(c2)C(=O)N2CC[C@H](NC(=O)CSC)[C@H]2C(=O)N3)cc1,i
COc1cccc(Nc2sc(C(=O)c3ccc(Cl)cc3)c(N)c2C(=O)NCCc2ccc(OC)c(OC)c2)c1,-20%
COCc1ccc(CN[C@H]2C[C@@H](Cc3cc(CCO)on3)C2(C)C)o1,-14%[44.1 µM]
Cn1cc(CC(=O)N2CCCc3ncc(C(=O)NCc4ccoc4)cc32)c2ccccc21,i
CCN(CC)S(=O)(=O)c1cccc(C(=O)Nc2ccccc2C(=O)Nc2ccc(OC)cc2)c1,7.1µM*
O=C(Nc1nc2n(n1)C(c1ccc(F)cc1)C=C(c1ccccc1)N2)c1ccc(Cl)cc1 (centres undefined),10µM*
c1ccc(Nc2cnc3ccc(N4CCOCC4)nn23)cc1,i
O=C(c1ccccc1)N1CCN2C(=O)N(Cc3ccc(F)cc3)C[C@H]2C1,-11%[44.1 µM]
C[C@]1(CO)C2CC[C@@H](O)[C@@H](CC(=O)NCc3cccs3)[C@]2(C)CC[C@H]1OC(=O)NC1CCCCC1 (some centres undefined),11µM*
CCOc1ccc(-c2cc3nc(C4CCN(C(=O)OC(C)(C)C)CC4)c(C(=O)Nc4cc(OC)ccc4OC)cn3n2)cc1,4µM*
Cc1ccc(C2=CC(c3ccc(Cl)cc3)n3nc(-c4ccc(C)cc4)nc3N2)cc1 (centres undefined),1.3µM*
SMILES,Pf Dd2 inh
COc1cccc(NC(=O)C2CCN(S(=O)(=O)c3ccc4[nH]c5c(c4c3)CCCCC5)CC2)c1,i
CC(C)(C)c1ccc(C(=O)N2CCCC(c3nc4c(nnn4Cc4cccc(F)c4)c(=O)[nH]3)C2)cc1 (centres undefined),1.6µM*
COc1ccc(C2=NS(=O)(=O)N(C)C(C(=O)Nc3cc(C)ccc3O)=C2)cc1OC,-6%
CCC(=O)N1CCc2c(C(=O)NCc3ccncc3)cccc21,10%
CN(C)c1cc(N2CCCC(NC(=O)Cc3ccsc3)C2)ncn1 (centres undefined),35%[5.79 µM]
Cc1ccc(CN2CCC(CNC(=O)Nc3ccccc3F)CC2)cc1,i
COc1ccc(S(=O)(=O)c2cn(Cc3ccccc3)c3cc(F)c(F)cc3c2=O)cc1,-24%
COc1cc(CNC(=O)c2cnc3c(c2)N(C(=O)Cc2ccc(C(C)C)cc2)CCC3)cc(OC)c1,48%
CCOC(=O)c1ccc(N2C(=O)c3[nH]nc(-c4ccccc4)c3C2c2ccc(CC)cc2)cc1 (centres undefined),10µM*
CCn1c(=O)n(CC)c2cc(N3CCCCC3)c(NC(=O)Nc3cc(Cl)ccc3OC)cc21,8.9µM*
COc1ccc(-c2cnc3[nH]cc(CC(=O)N4CCNC(=O)C4)c3c2)cc1,7.9µM*
Cc1ccc(C(=O)N2C3CCCC2CC(=O)C3)cc1,2%[44.1 µM]
O=C(NC1C[C@H]2CC[C@@H](C1)N2C(=O)CC1CCCC1)c1ccc(F)cc1 (some centres undefined),-19%
O=C(Nc1cccc(C(F)(F)F)c1)c1nc2c(o1)CCN(Cc1ccccc1F)CC2,i
COC(=O)CCC(=O)N[C@H]1CO[C@H]2[C@@H]1OC[C@H]2OCc1ccccc1,24%[44.1 µM]
O=C1CC(C(=O)O)C2(CCN(c3ncc(C(=O)O)cc3Cl)CC2)N1 (centres undefined),2%
Cc1cc(C)n(Cc2cccc(C(=O)N3CCCC(c4ncc[nH]4)C3)c2)n1 (centres undefined),0%
O=C(NCCc1ccccc1)N(C1CCOCC1)C1CCN(Cc2cccnc2)CC1,i
CCCCOc1ccc(C2=NC(c3cccs3)=Nc3ccc(OC)cc3N2)cc1,-6%

# Bioassay records from PubChem BioAssay.
